Whole data set: some 33,000 sequences, median “e-score” near -0.05, cut for the highest 2% near 0.38. The list comes from a sample in which the highest values are over-represented; it also holds similar and randomly drawn sequences.

For the experiment, the target named is T1, SIX1-Q177R homeodomain (human, UniProt Q15475 108-198, Q177R).
T1 sequence: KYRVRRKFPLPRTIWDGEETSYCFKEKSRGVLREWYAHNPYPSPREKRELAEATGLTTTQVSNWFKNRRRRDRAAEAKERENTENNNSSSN
Put plainly: universal protein binding microarray; Universal all-10-mer PBM (8x60K, AMADID 030236), 300 nM GST-tagged protein, Alexa Fluor 488 anti-GST; buffer, salt, pH and temperature not stated (as in Berger); high values mean tight binding. As to conditions: protein: ivt; tags: N-terminal GST; dsDNA, one strand shown. In a few lines:
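Duplicate protein binding microarrays (universal 'all 10-mer', 8×60K format) were incubated with GST-tagged homeodomains at 300 nM final concentration. Binding was quantified as 8-mer E-scores with the Universal PBM Analysis Suite.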
On to ACTACCCC, for which the binding signal was found to be 0.267 ± 0.00871 E-score.
Take AGCACACT: the binding signal was 0.163 ± 0.0222 E-score.
For CGGATACA, the binding signal turned out to be 0.294 ± 0.0106 E-score.
ACACCTTG: the binding signal came out at 0.44 ± 0.00935 E-score.
Then GGGTTTTA, with 0.163 ± 0.0227 E-score; and AACCCCAC, with 0.222 ± 0.0452 E-score.
In the case of ACACTGCC, the binding signal was determined as 0.429 ± 0.0024 E-score.
With ACCCTTCA, the binding signal was determined as 0.166 ± 0.0264 E-score.
For TGTGCACA, the binding signal turned out to be 0.21 ± 0.0348 E-score.
As for CACCGATG, the binding signal turned out to be 0.32 ± 0.0273 E-score.
The same measure for CACTTGAC: 0.258 ± 0.0158 E-score.
For GCGTGTAC, the binding signal was found to be 0.4393 ± 0.000926 E-score.
For ACACTAGA, the binding signal was 0.318 ± 0.0323 E-score.
For the sequence CCACACTA, the binding signal was 0.206 ± 0.00246 E-score.
As to AGACACTG, the binding signal worked out at 0.341 ± 0.0138 E-score.
Then AGGGGTTA, with 0.21 ± 0.0107 E-score; and GCTGGGTA, with 0.227 ± 0.00462 E-score; and AACACGCA, with 0.396 ± 0.0109 E-score.
Consider ACACACAA, for which the binding signal is 0.244 ± 0.0667 E-score.
As to AGACCCCG, the binding signal came to 0.281 ± 0.0369 E-score.
The same measure for ACTCCCCT: 0.249 ± 0.0205 E-score; for ACACGTCA: 0.323 ± 0.0149 E-score; for GGTATCAC: 0.3993 ± 0.00177 E-score.
With CCCCCTTC, the binding signal was 0.2098 ± 0.000417 E-score.
Consider ATATACCG, for which the binding signal was 0.15 ± 0.0185 E-score.
Consider ACCTCCGA, for which the binding signal stood at 0.172 ± 0.0111 E-score.
As to GCACACTA, the binding signal is 0.2 E-score.
Regarding ATACCGTG, the binding signal was determined as 0.301 ± 0.0379 E-score.
With CGTGTCTA, the binding signal was 0.405 ± 0.0182 E-score.
AGACACGA: the binding signal came to 0.369 ± 0.0153 E-score.
As for GACACTGC, the binding signal came out at 0.4326 ± 0.00138 E-score.
For the sequence CACCCCCC, the binding signal is 0.341 ± 0.0318 E-score.
Turning to GCATAAAC, the binding signal was found to be 0.184 ± 0.0176 E-score.
On to ATAACTCC, for which the binding signal stood at 0.181 ± 0.0433 E-score.
In the case of GAGTGTCA, the binding signal came to 0.45 ± 0.0122 E-score.
As for GCCCACCC, the binding signal is 0.229 ± 0.0369 E-score.
The same measure for ATAGCACG: 0.157 ± 0.0235 E-score.
Then ACAGTGTA, with 0.381 ± 0.0259 E-score; and ACACTGGT, with 0.4256 ± 0.00135 E-score; and GCGTGACA, with 0.254 ± 0.0158 E-score.
On to CACTTATG, for which the binding signal was determined as 0.161 ± 0.0539 E-score.
Consider GGGTCGAA, for which the binding signal came to 0.182 ± 0.0133 E-score.
As for ACCCAGGC, the binding signal was 0.162 ± 0.0568 E-score.
Turning to AGGTGTCA, the binding signal was determined as 0.4862 ± 0.000651 E-score.
Take ACGGGTAT: the binding signal amounted to 0.277 ± 0.00631 E-score.
Regarding CATGACAC, the binding signal came to 0.4733 ± 0.00427 E-score.
The same measure for CCCCCCTC: 0.163 ± 0.0311 E-score.
Then GTGTGAGA, with 0.291 ± 0.0156 E-score.
CACGCGAC: the binding signal stood at 0.26 ± 0.00798 E-score.
The same measure for ACCCCGCG: 0.254 ± 0.0276 E-score.
The same measure for CACTGAGG: 0.227 ± 0.0197 E-score; for ACACTATA: 0.322 ± 0.0287 E-score.
Regarding AAGGGGTG, the binding signal was determined as 0.227 ± 0.00304 E-score.
Then ACACCAAC, with 0.4617 ± 0.00175 E-score; and AAGTGTCG, with 0.384 ± 0.00583 E-score; and CCGACCCC, with 0.24 ± 0.0393 E-score.
Consider CCGAGTCA, for which the binding signal is 0.157 ± 0.00701 E-score.
As to GGGATGTA, the binding signal was 0.159 ± 0.0364 E-score.
With GGGGGTAC, the binding signal came out at 0.331 ± 0.0182 E-score.
Take ACCCGACG: the binding signal amounted to 0.208 ± 0.0142 E-score.
For the sequence TGCACCAA, the binding signal came out at 0.211 ± 0.0149 E-score.
On to CAAACACA, for which the binding signal worked out at 0.19 ± 0.0451 E-score.
Then ACTCCCCG, with 0.191 ± 0.00694 E-score; and ACACGAGC, with 0.3292 ± 0.0011 E-score; and CGTAGGTA, with 0.209 ± 0.00643 E-score.
On to ATTCCGTG, for which the binding signal turned out to be 0.2 ± 0.0598 E-score.
The same measure for CCGGGCGA: 0.151 ± 0.0223 E-score.
Consider ACCCTTAG, for which the binding signal was 0.172 ± 0.00692 E-score.
In the case of CCCGCCCC, the binding signal amounted to 0.1792 ± 0.00129 E-score.
Regarding ACCTCTAC, the binding signal worked out at 0.151 ± 0.00402 E-score.
Then CACCACTG, with 0.342 ± 0.00325 E-score.
Regarding CGCGGGTA, the binding signal is 0.273 ± 0.00467 E-score.
Turning to AACCCCCG, the binding signal was found to be 0.244 ± 0.0392 E-score.
With AGCGTGTG, the binding signal came out at 0.281 ± 0.00182 E-score.
As for GAGACCCC, the binding signal was 0.225 ± 0.0263 E-score.
For the sequence CCCGAGTA, the binding signal came out at 0.167 ± 0.00344 E-score.
As to GGGGTAAC, the binding signal amounted to 0.293 ± 0.0173 E-score.
Turning to CCGAACCC, the binding signal was found to be 0.186 ± 0.0116 E-score.
As for GGATCATA, the binding signal turned out to be 0.184 ± 0.0113 E-score.
In the case of AAACTACA, the binding signal was determined as 0.184 ± 0.032 E-score.
As for ACGCACAC, the binding signal is 0.307 ± 0.0495 E-score.
With CCTCTTTA, the binding signal is 0.171 ± 0.0307 E-score.
Regarding AGGTGTCG, the binding signal stood at 0.4794 ± 0.00471 E-score.
Turning to GTATCCAA, the binding signal amounted to 0.292 ± 0.0191 E-score.
Turning to ACTTACAC, the binding signal was found to be 0.449 ± 0.0178 E-score.
In the case of CCTCTCGA, the binding signal is 0.17 ± 0.0627 E-score.
